An excerpt weighted towards active compounds, which were near 4% of everything screened.
TRHR agonist = qHTS for Small Molecule Agonists and Allosteric Enhancers of Human TRH Receptor: Primary Screen for Agonists. TRHR cells, calcium flux fluo-8, FDSS agonist mode. activation, % at 2 µM. 360,000 compounds, 0.18% hits; note: 0% is about no effect
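Read-out: compound-evoked intracellular calcium rise in TRHR cells, fluo-8 dye, kinetic FDSS fluorescence at 1 s/cycle following a 10-cycle baseline. Cells cultured overnight before dye loading (30 min–1.5 h, RT).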
TRHR PAM = qHTS for Small Molecule Agonists and Allosteric Enhancers of Human TRH Receptor: Primary Screen for Enhancers. TRHR cells, fluo-8 calcium fluorescence, EC20 TRH enhancement. Thyrotropin-releasing hormone receptor (Homo sapiens), P34981. enhancement, % at 2 µM. 360,000 compounds, 0.66% hits. AID 493056, 2011; in the data active = enhancement above about 30%; note: 0% is about no effect
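TRHR-expressing cells loaded with fluo-8 calcium dye were read kinetically (ex 480/em 530) during compound addition, then stimulated with an EC20 of TRH (10 nM final). Enhancement of the Gq-mediated intracellular calcium response was scored.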
D1 PAM = Potentiators of Human D1 Dopamine Receptor: qHTS. D(1A) dopamine receptor (Homo sapiens), P21728. HEK293 TREx D1 cells, calcium flux, dopamine EC20 potentiation. potentiation, % at 10 µM. 360,000 compounds, 0.036% hits. AID 504651, 2011; in the data active = potentiation above about 30%; note: 0% is about no effect
Target sequence (P21728 whole entry, looked up): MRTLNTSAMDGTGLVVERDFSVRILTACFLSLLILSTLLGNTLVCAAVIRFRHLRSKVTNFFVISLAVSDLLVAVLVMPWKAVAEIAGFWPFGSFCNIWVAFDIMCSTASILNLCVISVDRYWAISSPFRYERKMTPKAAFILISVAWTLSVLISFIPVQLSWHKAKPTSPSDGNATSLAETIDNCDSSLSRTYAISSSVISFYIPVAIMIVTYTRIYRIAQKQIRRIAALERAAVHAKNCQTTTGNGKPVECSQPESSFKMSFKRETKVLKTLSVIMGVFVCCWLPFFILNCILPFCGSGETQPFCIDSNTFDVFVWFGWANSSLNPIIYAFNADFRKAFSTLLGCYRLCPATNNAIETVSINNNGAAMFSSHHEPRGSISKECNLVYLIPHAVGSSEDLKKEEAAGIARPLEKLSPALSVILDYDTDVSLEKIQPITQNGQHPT
D1 agonist = Allosteric Agonists of the Human D1 Dopamine Receptor: qHTS; AID 504660, 2011; activation, % at 2 µM; 360,000 compounds, 1% hits; D(1A) dopamine receptor (Homo sapiens), P21728; HEK293 T-REx D1 cells, calcium flux, agonist mode; note: 0% is about no effect
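Inducible HEK293 T-REx D1 cells, force-coupled to calcium signalling, were plated at 4000 cells/well with tetracycline and held overnight at 30 C. After no-wash calcium dye loading, compound-evoked calcium rise over 180 s flagged agonists.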
D1 antagonist = Antagonist of Human D 1 Dopamine Receptor: qHTS; D(1A) dopamine receptor (Homo sapiens), P21728; HEK293 TREx D1 cells, calcium flux, dopamine EC80; active compounds read low; activity change, negative = inhibition, % at 10 µM; 360,000 compounds, 3.2% hits; AID 504652, 2011; in the data active = activity change below about -30%; note: % is set by controls: 0 for no effect and ±100 for the full control effect
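Compound effects on dopamine-evoked calcium signalling were measured in tetracycline-induced HEK293 Trex D1 cells. Dopamine at EC80 followed a 180 s compound pre-read, and fluorescence was tracked kinetically for 180 s more.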
GRP78 ERSR act = qHTS for Inducers of the Endoplasmic Reticulum Stress Response (ERSR) in Human Glioma: qHTS. U87-MG GRP78 promoter luciferase reporter, 16 h. Potency, µM, without a hit: at the highest dose activation, hits mostly activators. 420,000 compounds, 0.02% hits; active = well fitted activation curve with a large enough effect; note: potency is the fitted concentration of half-maximal effect; series mostly up to about 76 µM; % of control where 0% means no effect; nearly all actives have a fitted effect of over 35% in size
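ERSR induction read as luciferase luminescence (Bright-Glo, 10 min at room temperature) in stably transfected human U87-MG glioma cells exposed to compounds for 16 h, using GRP78 as sensor.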
Numbers without * were called inactive; x = no result given; ! = not active in a repeat. Cut-off read from the data, not from the text of the source, unless noted: active = activation above about 30%; inactive = the rest.

SMILES	TRHR agonist	TRHR PAM	D1 PAM	D1 agonist	D1 antagonist	GRP78 ERSR act
Cc1ccc(NC(=O)c2cc(S(=O)(=O)N3CCc4ccccc43)cn2C)cc1	0.1	-0.1	-4.5	0.9	-5.1	-1.0%
CCCOc1ccc(C2c3c(oc4ccc(F)cc4c3=O)C(=O)N2CCc2ccc(OC)cc2)cc1 (configuration not stated)	-0.5	1.6	1.4	-0.6	5.4	-1.7%
Cc1cc(C)cc(C(=O)Nc2cc3c4c(c2)CC(=O)N4CCC3)c1	-0.1	-0.8	1.0	1.3	13.2	-2.8%
Cn1c(SCC(=O)NC(=O)NCc2ccco2)nnc1-c1ccccc1	0.0	1.7	3.5	1.1	5.2	-4.8%
O=C(Nc1cccc2ncccc12)c1ccc(F)cc1	1.3	-5.8	-9.7	3.7	1.1	-3.5%
COc1ccc(N2C(=O)CS(=O)(=O)C23C(=O)N(Cc2ccccc2)c2ccccc23)cc1 (configuration not stated)	1.4	-6.9	-2.5	9.5	-1.1	-1.1%
COc1cccc(NC(=O)c2nnn(Cc3ccc(OC)c(Br)c3)c2N)c1	0.3	0.5	-1.9	4.6	-72.9*	-2.1%
CC1CCC2(CC1)NC(=O)N(CC(=O)Nc1cccc(S(=O)(=O)N3CCOCC3)c1)C2=O (configuration not stated)	0.5	1.3	-1.1	3.8	-12.8	-3.7%
NS(=O)(=O)c1ccc(NC(=O)COc2ccc(C(=O)c3ccc(F)cc3)cc2)cc1	0.9	3.7	-13.2	4.0	-26.7	-4.7%
Cc1nc(Nc2ccc(Cl)cc2Cl)sc1C(=O)Nc1ccccc1	0.6	-4.8	4.1	-0.1	-1.0	1.6%
Cc1nn(CC(=O)OCC(=O)c2ccc(OC(F)F)cc2)c(C)c1[N+](=O)[O-]	-0.7	-1.2	3.7	-1.7	-31.5*	-3.1%
Cc1ccc(OCC(O)CNC(C)c2ccccc2)cc1C (configuration not stated)	1.5	-0.9	1.7	31.9*	-0.5	-2.0%
COc1cc(Cl)ccc1OCc1cc(C(=O)N2C[C@]3(C)C[C@H]2CC(C)(C)C3)no1	1.2	-4.8	7.8	37.6*	16.3	-1.4%
c1ccc(CN=C2CCCc3ccccc3N2)cc1	x	x	x	x	x	-5.6%
CCc1ccc(OCCCC(=O)Nc2cccc(C(=O)O)c2)cc1	0.1	1.0	-8.0	2.4	3.3	-5.5%
COc1ccc(C2CNC(=O)C2)cc1OC1CCCC1 (configuration not stated)	-0.3	-15.9	1.9	1.5	-41.6*!	-4.0%
COc1ccc(CCNC(=O)CCCCn2c(=O)c3ccccc3n(CC(=O)Nc3c(C)cccc3C)c2=O)cc1OC	-1.3	27.9	-1.4	5.1	14.6	-0.5%
Clc1ccc(C[n+]2csc3ccccc32)cc1	-0.3	0.7	1.0	3.2	-0.8	7.7%
Cc1ccc(/C=c2/sc3nnc(-c4ccccc4Cl)n3c2=O)o1	-0.5	11.9	-3.1	0.9	0.7	1.6%
CC(C)COc1ccc(C(=O)Nc2sc3c(c2C(=O)O)CC(C)(C)OC3)cc1	-1.9	-1.5	-4.2	3.3	-31.3*	-3.0%
CCCC(=O)N(C1CC(C)C(C#N)(C#N)C1(C#N)C#N)N(C)C (configuration not stated)	-1.1	-4.0	-14.8	5.7	-35.8*	-18.7%
COc1ccc(C)cc1Nc1n[n+](-c2ccccc2)c(-c2cc(OC)c(OC)cc2Br)s1	-1.5	-5.1	-4.5	3.8	4.8	-5.1%
COc1ccc(NC(=O)Nc2ccc3c(c2)N(C)C(=O)CS3)cc1Cl	0.4	-6.1	-6.8	12.6	-32.8*	-6.5%
COc1ccc(CCNc2ncnc3sccc23)cc1OC	0.4	-1.7	-3.4	24.7	-38.5*	-1.9%
CCCOc1ccc(C(C)=O)cc1CSCCC#N	-0.1	0.7	-4.9	-0.8	-9.0	-0.8%
SMILES	TRHR agonist	TRHR PAM	D1 PAM	D1 agonist	D1 antagonist	GRP78 ERSR act
COc1ccccc1NC(=O)c1cnn(-c2ccccc2)c1-n1cccc1	-0.8	-9.0	-3.1	14.2	-5.0	2.6%
Cc1cc(=O)oc(C)c1C(=O)OCC(=O)c1ccccc1	-0.3	13.1	-1.6	4.5	-2.0	-1.8%
COc1ccc(S(=O)(=O)N2CCOCC2)cc1NC(=O)CN1CCC(Cc2ccccc2)CC1	-1.8	-5.9	-9.9	1.2	2.7	-5.8%
Cn1nnnc1SCCCNCc1cc(Cl)ccc1OCc1ccccc1	0.5	-2.5	-1.4	40.1*	-25.6	-3.2%
Cc1[nH]c2ccccc2c1/C=N/NC(=O)Nc1ccccc1	0.3	8.6	-7.7	2.9	-8.8	-0.7%
CCCOc1ccc(/C=C/c2[nH]c(=O)[nH]c(=O)c2[N+](=O)[O-])cc1OCC	2.8	3.1	-0.7	0.8	9.8	1.4%
COc1ccccc1C(=O)N1CCC(C(=O)c2ccc(F)cc2)CC1	0.1	-1.7	-4.0	0.7	-31.9*	-4.7%
CC(=O)OCc1c(-c2ccccc2)c2cc([N+](=O)[O-])ccc2n1C	0.3	-5.0	-5.2	3.7	-47.0*	-1.1%
O=C(N/N=C/c1ccc2c(c1)OCO2)c1ccccn1	0.4	-2.8	2.5	1.7	-9.3	-9.7%
CCc1ccc(C(C(=O)NCCOC)N(C(=O)Cn2nnc3ccccc32)c2cccnc2)cc1 (configuration not stated)	0.0	3.4	11.2	0.0	-2.4	-6.0%
CC1=C(n2nnc3ccccc32)C(c2ccccc2)C(C#N)=C(N)O1 (configuration not stated)	0.8	-3.7	-2.5	2.2	12.7	0.0%
CCOc1ccc(N2CC(C(=O)NCC(=O)Nc3ccc(F)c(F)c3F)CC2=O)cc1 (configuration not stated)	-1.3	-2.6	-2.0	0.8	-31.9*	-0.4%
CCOC(=O)c1c(C)[nH]c(C)c1C(=O)COC(=O)c1cccc(S(=O)(=O)N(CC)CC)c1	-1.0	3.8	-3.8	25.1	-49.1*	-4.4%
N#Cc1c(NC(=O)c2cc(-n3cnnc3)ccc2Cl)sc2c1CCCC2	-0.2	0.0	-1.3	1.0	-25.3	-1.9%
CCCC(=O)Nc1ccc(Cl)c(NC(=S)NC(=O)C(C)C)c1	-0.2	2.1	-1.9	-0.2	-36.8*	-4.1%
CCCn1c(N2CCOCC2)nc2c1c(=O)[nH]c(=O)n2C	-1.4	-2.8	0.1	4.8	-5.8	-3.8%
O=C(Nc1ccc(N2CCOCC2)cc1)c1ccc(Br)o1	0.3	-3.9	-7.3	1.0	-6.3	-9.7%
Cc1ccc(SCC(=O)OCn2nnc3ccccc3c2=O)cc1C	0.8	-1.8	-3.2	9.9	-33.5*	-2.8%
